An excerpt weighted towards active compounds, which were near 12% of everything screened.
PI5P4K alpha inh – inhibitors of human PI5P4K alpha. P48426. max response, %. AID 652105. 330,000 compounds, 1.2% hits. PI5P4Kalpha enzyme, ADP-Glo luminescence, 60 min; hits give low values; active = max response of -50% or lower; inconclusive = between -30% and -50%; inactive = -30% or higher; note: value at the top dose of about 77 µM; % is set by controls: 0 for no effect and ±100 for the full control effect
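Controls without substrate or without enzyme flank wells where PI5P4Kalpha converts substrate using 5 microM ATP (final). Incubation lasts 60 minutes at room temperature; ADP formed is read by ADP-Glo luminescence.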
PLK1 PBD block – inhibitors of human PLK1 polo-box domain binding; Plk1 PBD binding of FITC phosphopeptide, fluorescence polarization; Potency, µM, for inactives: max response, negative = inhibition, hits mostly inhibitors; 360,000 compounds, 2.8% hits; AID 720504; note: potency is the fitted concentration of half-maximal effect; series mostly up to about 57 µM; % is set by controls: 0 for no effect and ±100 for the full control effect; nearly all actives have a fitted effect of over 65% in size
JMJD2A Tudor inh – inhibitors of human JMJD2A Tudor domain | O75164 | AlphaScreen JMJD2A-Tudor / H3K4me3 peptide binding | Potency, µM (titrated, usually from 114 µM), for inactives: top-dose activity change, negative = inhibition, hits mostly inhibitors | 390,000 compounds, 4.4% hits; note: potency is the fitted concentration of half-maximal effect; % is set by controls: 0 for no effect and ±100 for the full control effect; nearly all actives have a fitted effect of over 50% in size
HP1b chromo inh – HP1-beta chromodomain-methylated histone interaction inhibition | AID 540317 | P83916 | AlphaScreen HP1-beta / biotin-H3K9me3 peptide binding | Potency, µM (highest dose often 114 µM), without a hit: top-dose activity change, negative = inhibition, usual class: inhibitors | 390,000 compounds, 0.56% hits; note: potency is the fitted concentration of half-maximal effect; nearly all actives have a fitted effect of over 70% in size
Target sequence (P83916 whole entry, looked up): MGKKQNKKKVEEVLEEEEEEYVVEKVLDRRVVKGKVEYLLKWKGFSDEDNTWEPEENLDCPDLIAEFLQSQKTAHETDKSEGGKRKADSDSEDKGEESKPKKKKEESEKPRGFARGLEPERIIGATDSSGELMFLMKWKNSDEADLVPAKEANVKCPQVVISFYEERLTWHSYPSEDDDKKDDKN
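AlphaScreen: HP1-beta (50 nM) preformed 30 min with biotin-H3(1-18)K9me3 peptide (50 nM) in PBS pH 7.4, 0.01% Tween-20. Compound added for 30 min at RT, then streptavidin donor/nickel chelate acceptor beads (10 ug/mL) for 30 min.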
BAZ2B inh – blocks human BAZ2B; Q9UIF8; AlphaScreen BAZ2B-H3K14Ac peptide displacement; Potency, µM (titrated, usually from 114 µM), for the others: top-dose activity change, negative = inhibition, most hits filed as inhibitors; 360,000 compounds, 4.4% hits; AID 504333; note: potency is the fitted concentration of half-maximal effect; % is set by controls: 0 for no effect and ±100 for the full control effect; nearly all actives have a fitted effect of over 60% in size
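In this displacement format the biotinylated H3(5-23) peptide acetylated at Lys14 serves as ligand at 50 nM, with BAZ2B at 50 nM in PBS pH 7.4 containing 0.01% Tween-20. Donor and acceptor beads are 10 ug/mL final.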
G9a block – G9a (human) methyltransferase inhibition; G9a H3K9 monomethylation, AlphaScreen, 2 h; Potency, µM (highest dose often 102 µM), inactives show at the top dose activity, negative = inhibition, hits mostly inhibitors; 350,000 compounds, 8.8% hits; AID 504332; note: potency is the fitted concentration of half-maximal effect; % is set by controls: 0 for no effect and ±100 for the full control effect; nearly all actives have a fitted effect of over 75% in size
Target sequence (Q96KQ7 913-1193 limits assumed): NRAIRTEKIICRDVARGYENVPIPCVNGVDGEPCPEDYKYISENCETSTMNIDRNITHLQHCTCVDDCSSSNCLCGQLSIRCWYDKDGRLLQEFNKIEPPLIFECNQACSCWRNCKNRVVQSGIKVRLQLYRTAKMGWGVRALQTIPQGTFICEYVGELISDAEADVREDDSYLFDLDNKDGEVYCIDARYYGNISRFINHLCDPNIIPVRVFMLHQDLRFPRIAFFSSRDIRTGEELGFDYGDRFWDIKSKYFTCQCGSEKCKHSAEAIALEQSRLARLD
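AlphaScreen read-out: biotin-H3K9 peptide (500 nM) methylation by 20 nM enzyme with 20 uM SAM, 2 h at room temperature after 15 min compound preincubation; anti-monomethyl H3K9 antibody plus donor/acceptor beads, 10 min dark.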
Starred values were filed as active, the others as inactive; u = inconclusive; x = no result shown; [ ] = another dose, or the depositor's remark. Unless noted, calls come from the whole dose curve; as a rule, active = well fitted curve in the direction sought with a large enough effect; inconclusive = small, poorly fitted or top-dose-only effect, or another doubt; inactive = no such curve, though single readings can be large; an effect the other way counts as inactive or inconclusive.

SMILES	PI5P4K alpha inh	PLK1 PBD block	JMJD2A Tudor inh	HP1b chromo inh	BAZ2B inh	G9a block
COc1ccc2c(c1)CCCC(Br)C2=O (stereo not drawn)	-19	11µM*	50µM*	u	x	x
C#CCOCCOCCOCCNc1nc(N2CCN(C(=O)[C@H]([C@@H](C)CC)n3cc(CCCCN)nn3)CC2)nc(N2CCN(C(=O)[C@H](CCCCN)n3cc(CC(C)O)nn3)CC2)n1 (stereo partly drawn)	-5	10%	-34%	23%	u	-37%[2.33 µM]
Cc1ccc2nc3c(c(C(=O)O)c2c1)CCC3	x	-25%	-30%	4%	-32%	50µM*
Cc1ccsc1/C=N/Nc1ccc(F)cc1F	0	-12%	-34%	-29%	u	1.3µM*
COC(=O)c1nnn(CC(=O)NC(=O)Nc2cccc(Cl)c2C)c1C(=O)OC	-6	-13%	-14%	30%	0%	-21%
CC(C)c1ccc(N=C2NN=C(c3cccs3)CS2)cc1	10	-5%	-33%	-15%	u	-4%
CC(C)C(=O)N(c1cc2sc(=O)oc2c2ccccc12)S(=O)(=O)c1cccs1	x	-22%	u	-2%	50µM*	1.8µM*
Cc1ccc(CNC(=O)c2ccc(N3CCC4(CC3)CC(c3ccccc3)=NO4)c([N+](=O)[O-])c2)cc1	-10	-12%	-35%	u	-31%	71µM*
CCOC(=O)c1c(S(=O)(=O)NCC(=O)N2CCN(c3ccccc3)CC2)c(C)n(C)c1C	13	-1%	-17%	-4%	-22%	-5%
CC1=C(C)CC(C(=O)NCc2ccc3c(c2)OCO3)C(C(=O)O)C1 (stereo not drawn)	x	-3%	-14%	5%	-30%	0%
Cc1ccccc1NC(=S)N(CCc1c(C)[nH]c2ccc(F)cc12)Cc1cccnc1	1	-6%	u	-7%	x	56µM*
C=CCn1c(SCc2nc3sc(C(=O)O)c(C)c3c(=O)[nH]2)nnc1-c1ccccc1	-67*	-24%	25µM*	30%	u	u
O=C(Nc1ccc(-n2cccn2)cc1)C1CCCCN1Cc1cccc2cccnc12 (stereo not drawn)	4	-14%	-29%	12%	u	20%[59 µM]
Cc1ccc(NC(=O)c2ccc(Br)cc2)c(C(=O)c2ccccc2)c1	x	x	-8%	23%	-7%	-9%[59 µM]
CCc1ccc(CNc2ccc3c(c2)ncn3C(C)(C)C)cc1	3	-7%	63µM*	u	45µM*	50µM*
CCCCn1c(/C=C/c2ccco2)nc2ccccc21	-25	-2%	-21%	27%	-22%	8.9µM*
S=c1[nH]nc(-c2ccc(Cl)cc2)n1/N=C/c1ccco1	-6	-23%	40µM*	-4%	-26%	0.89µM*
O=C(Nc1cccc(C(F)(F)F)c1)Nc1nnc([C@@H]2C[C@H](O)[C@@H](CO)O2)s1	-3	1%	x	x	x	x
CCOC1=C2[C@@H](CN(S(=O)(=O)c3ccc(C)cc3)[C@H]2c2ccccc2Cl)[C@H]2C(=O)N(Cc3ccccc3)C(=O)[C@H]2C1	-3	0%	x	x	x	x
COCCNC(=O)COc1ccc(Nc2ccccc2)cc1	-7	-8%	-21%	0%	u	50µM*
COCC(C)(C)COS(N)(=O)=O	1	-8%	-3%	30%	6%	18%
CCOC(=O)c1c(NC(=O)C2COc3ccccc3O2)sc(C(C)=O)c1C (stereo not drawn)	x	u	-14%	-17%	4%	50µM*
Cn1cccc1/C=C1\SC(=Nc2ccc(O)cc2)NC1=O	-30	-9%	-31%	7%	-29%	-37%[59 µM]
Cc1ccc(OCCn2cc(/C(N)=N/O)c3ccccc32)cc1C	4	-11%	-1%[57.1 µM]	-8%	u	-8%[59 µM]
COc1cccc(-c2nc(CS(=O)(=O)CC(=O)Nc3ccc(C(C)=O)cc3)c(C)o2)c1	-1	-5%	-27%	9%	u	-24%
SMILES	PI5P4K alpha inh	PLK1 PBD block	JMJD2A Tudor inh	HP1b chromo inh	BAZ2B inh	G9a block
C=Cc1cc2c(s1)c1cnn(Cc3ccccc3F)c(=O)c1n2C	x	x	-16%	x	x	x
COc1ccc(C2Nc3cccc4cccc(c34)N2)cc1	-6	30µM*	u	u	40µM*	35µM*
CCN(CC)c1ccc(NC(=O)COc2ccc(N(C)S(=O)(=O)c3cccs3)cc2)cc1	0	-10%	u	-22%	10µM*	7.9µM*
CCc1nc(Nc2ccc(OC)cc2OC)c2oc3ccccc3c2n1	2	-9%	-35%	61%	-26%	-48%
Cc1ccc(OCC(=O)Nc2c(C(=O)c3ccc(Cl)cc3)oc3ccccc23)cc1C	x	x	-1%	40%	3%	-38%[59 µM]
CCOc1ccc(-c2nnc(SCc3nc4ccccc4[nH]3)n2N)cc1	-1	2%	89µM*	43%	u	u
CC(C)CC1C(C#N)=C(N)Oc2n[nH]c(-c3cccs3)c21 (stereo not drawn)	x	-19%	-19%	51%	-6%	-15%
CCCCC(=O)N(C)c1c(C)nc2ccc(C(=O)N3CCN(c4ccccc4)CC3)cn12	5	-11%	x	x	x	x
Cc1ccc(SCCOCCN2CCc3ccccc3C2)cc1	-1	-5%	40µM*	u	-37%	u
COC(=O)[C@@]1(Cc2ccc(F)cc2)[C@H]2c3cc(C(=O)N(C)C)n(CCN4CCOCC4)c3C[C@H]2CN1C(=O)c1ccccc1	4	-9%	x	x	x	x
C=CCC1NS(=O)(=O)OCC1NC(=O)OCC(Cl)(Cl)Cl (stereo not drawn)	-1	-5%	-21%	36%	0%	19%
CC(=O)c1ccc(NC(=O)CSc2cn(CC(=O)N3CCCCCC3)c3ccccc23)cc1	x	x	-15%	24%	u	-39%[59 µM]
O=C(CCS(=O)(=O)Cc1ccccc1)N1CCc2ccccc2C1	x	-11%	-18%	20%	0%	20%[59 µM]
COc1ccccc1N(C)S(=O)(=O)c1ccc(C(=O)Nc2nccs2)cc1	0	1%	-20%	41%	-3%	-18%[12.7 µM]
COc1cc2nc(N3CCNCC3)nc(N)c2cc1OC	u	-2%	u	u	-1%	u
COC(=O)/C=C1\SC(=NC(=O)c2ccc(C)cc2)NC1=O	2	-25%	-19%	17%	u	28µM*
CCOC(=O)CNC(=O)CN1CCCN(S(=O)(=O)c2ccc(Br)s2)CC1	-3	-18%	-14%	34%	6%	50µM*
O=C(NCc1ccc(F)cc1)c1cc(C2CCCCN2C(=O)c2ccc(Cl)cc2)on1 (stereo not drawn)	6	-4%	x	x	x	x
Cc1ccc(S(=O)(=O)N2C[C@H]3C(=O)C[C@@H](c4ccccc4)N(S(=O)(=O)c4ccc(C)cc4)[C@H]3C[C@H]2c2ccccc2F)cc1	-1	-8%	x	x	x	x
COc1ccc(-n2c(Cc3cccn3C)nnc2SCC(=O)NCc2ccc(F)cc2)cc1	3	-8%	-32%	5%	u	45µM*
